Reference: PubChem BioAssay (EPA / NIEHS)
Where “and” joins values, the source holds several entries; their conditions need not be identical. Equal entries are not always repeated. The source holds several records for some structures; these can differ, active in one and inactive in another. Calls of active or inactive are those of the source. The calls were made as follows: active = hit-call score of the fitted dose curve at least 0.9, where 1 is the maximum; inactive = score below 0.9.

How the values were obtained:
Conditions in all cases: mRNA level, 48 h; actives raise or lower the signal
[1] = read-out: Lipase C (LIPC), LIPC (gene 3990); experiment: LTEA_HepaRG_LIPC: Life Technologies and Expression Analysis (LTEA) Assay for Lipase C (LIPC) using HepaRG (AID 2283514)
Summary of the method: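 HepaRG, 48 h exposure, 8-pt half-log series from 100 uM in 0.5% DMSO, duplicates. Readout: LIPC mRNA by Fluidigm qRT-PCR, housekeeping-normalized (ACTB/GAPDH/POLR2A). Gain or loss fitted bidirectionally against DMSO baseline.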

[2] = read-out: Lipoprotein lipase (LPL), LPL (gene 4023); experiment: LTEA_HepaRG_LPL: Life Technologies and Expression Analysis (LTEA) Assay for Lipoprotein lipase (LPL) using HepaRG (AID 2283515)
Summary of the method: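 HepaRG, 48 h exposure, 8-pt half-log dilutions from 100 uM, 0.5% DMSO vehicle, duplicates; qRT-PCR (Fluidigm array) of LPL mRNA vs housekeeping genes; bidirectional curve fit relative to DMSO baseline.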

[3] = read-out: MicroRNA 122 (MIR122), gene 406906; experiment: LTEA_HepaRG_MIR122: Life Technologies and Expression Analysis (LTEA) Assay for MicroRNA 122 (MIR122) using HepaRG (AID 2283516); also: the transcript read is the microRNA miR-122
Summary of the method: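 qRT-PCR read-out (TaqMan, Fluidigm array), normalized to three housekeeping genes; HepaRG cells dosed 48 h at 8 concentrations up to 100 uM in 0.5% DMSO, duplicate; gain or loss fitted against DMSO baseline.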

[4] = read-out: matrix metalloproteinase-10 (MMP10), MMP10 (gene 4319); experiment: LTEA_HepaRG_MMP10: Life Technologies and Expression Analysis (LTEA) Assay for matrix metalloproteinase-10 (MMP10) using HepaRG (AID 2283517)
Summary of the method: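 Transcript levels come from Fluidigm qRT-PCR normalized to three housekeeping genes, with curves fitted bidirectionally against 0.5% DMSO. Human HepaRG cells were dosed for 48 hours at concentrations up to 100 uM.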

[5] = read-out: MYC, MYC (gene 4609); experiment: LTEA_HepaRG_MYC: Life Technologies and Expression Analysis (LTEA) Assay for MYC using HepaRG (AID 2283518)
Summary of the method: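 Differentiated HepaRG cells exposed 48 h in serum-free induction medium to 8 concentrations (top 100 uM, half-log steps; 0.5% DMSO), duplicate. MYC mRNA measured by Fluidigm qRT-PCR, normalized to ACTB, GAPDH, POLR2A; bidirectional fit versus DMSO.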

[6] = read-out: matrix metalloproteinase-3 (MMP3), MMP3 (gene 4314); experiment: LTEA_HepaRG_MMP3: Life Technologies and Expression Analysis (LTEA) Assay for matrix metalloproteinase-3 (MMP3) using HepaRG (AID 2283519)
Summary of the method: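 qRT-PCR read-out of MMP3 mRNA (normalised to three housekeeping genes) in HepaRG liver cells after 48 h chemical exposure; 8-point half-log series, top 100 uM, 0.5% DMSO vehicle. Bidirectional curve fitting against DMSO baseline.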

[7] = read-out: Paternally Expressed 10 (PEG10), PEG10 (gene 23089); experiment: LTEA_HepaRG_PEG10: Life Technologies and Expression Analysis (LTEA) Assay for Paternally Expressed 10 (PEG10) using HepaRG (AID 2283520);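 as to AC50: PEG10 transcript by qRT-PCR normalised to ACTB GAPDH and POLR2A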
Summary of the method: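 qRT-PCR read-out: PEG10 mRNA normalised to three housekeeping genes, fitted bidirectionally against 0.5% DMSO vehicle. HepaRG cells received test chemicals for 48 h in serum-free induction medium, 8 points, top 100 uM, half-log steps.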

[8] = read-out: Phosphatase and tensin (PTEN), PTEN (gene 5728); experiment: LTEA_HepaRG_PTEN: Life Technologies and Expression Analysis (LTEA) Assay for Phosphatase and tensin (PTEN) using HepaRG (AID 2283523)
Summary of the method: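 HepaRG, 48 h exposure, 8-pt half-log series from 100 uM top, 0.5% DMSO vehicle, duplicates. Readout: Fluidigm qRT-PCR of PTEN transcript; housekeeping normalization (ACTB, GAPDH, POLR2A). Gain or loss fitted relative to DMSO baseline.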

[9] = read-out: solute carrier (SLC22A1), SLC22A1 (gene 6580); experiment: LTEA_HepaRG_SLC22A1: Life Technologies and Expression Analysis (LTEA) Assay for solute carrier (SLC22A1) using HepaRG (AID 2283524)
Summary of the method: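 qRT-PCR readout (TaqMan, Fluidigm arrays) of SLC22A1 transcript, normalized to three housekeeping genes; bidirectional curve fit relative to 0.5% DMSO vehicle. Differentiated human HepaRG cells, 48 h chemical exposure, top concentration 100 uM, half-log steps, eight points.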

[10] = read-out: Pyruvate Dehydrogenase Kinase 4 (PDK4), PDK4 (gene 5166); experiment: LTEA_HepaRG_PDK4: Life Technologies and Expression Analysis (LTEA) Assay for Pyruvate Dehydrogenase Kinase 4 (PDK4) using HepaRG (AID 2283525)
Summary of the method: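 HepaRG (human liver line), 48 h chemical exposure, 8-pt half-log CRC top 100 uM, 0.5% DMSO vehicle, duplicates. Readout: TaqMan qRT-PCR of PDK4 mRNA, housekeeping-normalized; gain/loss fit relative to DMSO baseline.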

[11] = read-out: NAD(P)H dehydrogenase [quinone] 1 (NQO1), NQO1 (gene 1728); experiment: LTEA_HepaRG_NQO1: Life Technologies and Expression Analysis (LTEA) Assay for NAD(P)H dehydrogenase [quinone] 1 (NQO1) using HepaRG (AID 2283526)
Summary of the method: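 qRT-PCR read-out (Fluidigm TaqMan), normalized to three housekeeping genes, after 48 h chemical exposure of HepaRG cells. Concentrations: eight points, top 100 uM, half-log steps, 0.5% DMSO vehicle. Gain or loss of signal fitted relative to DMSO.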

[12] = read-out: Nuclear factor erythroid 2-related factor 2 (Homo sapiens) (UniProt Q16236); experiment: LTEA_HepaRG_NFE2L2: Life Technologies and Expression Analysis (LTEA) Assay for Nuclear factor erythroid 2-related factor 2 (NFE2L2) Transcription Factor using HepaRG (AID 2283527);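 also: TaqMan qRT-PCR transcript level normalised to ACTB GAPDH and POLR2A housekeeping genes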
Summary of the method: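 HepaRG, 48 h dosing, 8-pt half-log series from 100 uM in 0.5% DMSO, duplicates. Read-out: NFE2L2 mRNA by qRT-PCR (ACTB/GAPDH/POLR2A normalization). Bidirectional curve fit vs DMSO baseline.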

[13] = read-out: succinate dehydrogenase complex iron sulfur subunit B (SDHB), SDHB (gene 6390); experiment: LTEA_HepaRG_SDHB: Life Technologies and Expression Analysis (LTEA) Assay for succinate dehydrogenase complex iron sulfur subunit B (SDHB) using HepaRG (AID 2283528)
Summary of the method: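 HepaRG, 48 h exposure, 8-pt half-log series from 100 uM in 0.5% DMSO, duplicates. Readout: SDHB mRNA by Fluidigm qRT-PCR vs housekeeping genes; bidirectional fit relative to DMSO.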

[14] = read-out: Signal transducer and activator of transcription 3 (Homo sapiens) (UniProt P40763); experiment: LTEA_HepaRG_STAT3: Life Technologies and Expression Analysis (LTEA) Assay for Signal transducer and activator of transcription (STAT3) using HepaRG (AID 2283529)
Summary of the method: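 HepaRG, 48 h exposure, 8-pt half-log series (top 100 uM), 0.5% DMSO vehicle, duplicates. Readout: STAT3 transcript by Fluidigm qRT-PCR, housekeeping-normalized; bidirectional fit vs DMSO baseline.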

[15] = read-out: solute carrier (SLCO1B1), SLCO1B1 (gene 10599); experiment: LTEA_HepaRG_SLCO1B1: Life Technologies and Expression Analysis (LTEA) Assay for solute carrier (SLCO1B1) using HepaRG (AID 2283530)
Summary of the method: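 Differentiated human HepaRG cells were exposed for 48 h in serum-free induction medium to eight half-log concentrations, top 100 uM, in 0.5% DMSO. SLCO1B1 mRNA was measured by qRT-PCR, normalized to ACTB, GAPDH and POLR2A, and fitted bidirectionally against DMSO.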

[16] = read-out: sulfotransferase 2A1 (SULT2A1), SULT2A1 (gene 6822); experiment: LTEA_HepaRG_SULT2A1: Life Technologies and Expression Analysis (LTEA) Assay for sulfotransferase 2A1 (SULT2A1) using HepaRG (AID 2283531)
Summary of the method: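 HepaRG human liver cells, 48 h exposure in serum-free induction medium to 8 half-log concentrations topping at 100 µM (0.5% DMSO), duplicate wells. SULT2A1 mRNA measured by TaqMan qRT-PCR, normalized to ACTB/GAPDH/POLR2A; bidirectional fit against DMSO.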

[17] = read-out: Transforming Growth Factor (TGFA), TGFA (gene 7039); experiment: LTEA_HepaRG_TGFA: Life Technologies and Expression Analysis (LTEA) Assay for Transforming Growth Factor (TGFA) using HepaRG (AID 2283532)
Summary of the method: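 qRT-PCR read-out of TGFA transcript, normalized to three housekeeping genes, fitted bidirectionally against 0.5% DMSO baseline. Human HepaRG cultures received chemicals for 48 h at eight half-log concentrations, top 100 uM.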

[18] = read-out: Transforming Growth Factor (TGFB1), TGFB1 (gene 7040); experiment: LTEA_HepaRG_TGFB1: Life Technologies and Expression Analysis (LTEA) Assay for Transforming Growth Factor (TGFB1) Transporter using HepaRG (AID 2283533)
Summary of the method: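 Differentiated HepaRG cells exposed 48 hr in serum-free induction medium to eight half-log concentrations up to 100 uM (0.5% DMSO), duplicate; TGFB1 mRNA by TaqMan qRT-PCR normalised to ACTB, GAPDH, POLR2A; bidirectional fit against DMSO.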

[19] = read-out: Nuclear factor NF-kappa-B p105 subunit (Homo sapiens) (UniProt P19838); experiment: LTEA_HepaRG_NFKB1: Life Technologies and Expression Analysis (LTEA) Assay for Nuclear Factor Kappa B Subunit 1 (NFKB1) using HepaRG (AID 2283521);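 also: TaqMan qRT-PCR transcript normalised to ACTB GAPDH and POLR2A housekeeping genes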
Summary of the method: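 Differentiated human HepaRG cells were exposed for 48 h in serum-free induction medium to eight concentrations (top 100 uM, half-log steps, 0.5% DMSO), in duplicate. NFKB1 mRNA was measured by TaqMan qRT-PCR, normalized to ACTB/GAPDH/POLR2A, and fitted bidirectionally against DMSO.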

[20] = read-out: Protein phosphatase 2A (PPP2R4), PTPA (gene 5524); experiment: LTEA_HepaRG_PPP2R4: Life Technologies and Expression Analysis (LTEA) Assay for Protein phosphatase 2A (PPP2R4) using HepaRG (AID 2283522)
Summary of the method: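 HepaRG, 48 h exposure, 8-pt half-log series from 100 uM, 0.5% DMSO vehicle, duplicates. Readout: PPP2R4 mRNA, Fluidigm qRT-PCR, housekeeping-normalized. Bidirectional curve fit vs DMSO baseline.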

Measured: AC50

Chain of Nuclear factor erythroid 2-related factor 2 (Homo sapiens) (Q16236 whole entry, looked up): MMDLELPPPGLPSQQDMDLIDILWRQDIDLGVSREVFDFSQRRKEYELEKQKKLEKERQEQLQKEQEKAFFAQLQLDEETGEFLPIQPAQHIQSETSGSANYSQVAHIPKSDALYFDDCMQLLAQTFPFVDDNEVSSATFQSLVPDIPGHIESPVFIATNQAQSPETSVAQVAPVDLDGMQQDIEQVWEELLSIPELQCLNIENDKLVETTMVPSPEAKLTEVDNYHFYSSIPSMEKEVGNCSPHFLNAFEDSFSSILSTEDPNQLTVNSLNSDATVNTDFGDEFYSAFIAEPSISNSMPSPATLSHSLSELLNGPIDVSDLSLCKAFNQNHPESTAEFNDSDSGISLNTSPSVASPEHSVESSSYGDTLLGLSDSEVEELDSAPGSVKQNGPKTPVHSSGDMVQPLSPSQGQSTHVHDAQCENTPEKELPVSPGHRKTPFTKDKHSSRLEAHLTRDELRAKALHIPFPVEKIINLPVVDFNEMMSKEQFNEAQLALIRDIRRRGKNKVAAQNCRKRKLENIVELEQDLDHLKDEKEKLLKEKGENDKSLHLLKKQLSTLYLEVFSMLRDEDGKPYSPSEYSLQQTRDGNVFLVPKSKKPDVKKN
Chain of Nuclear factor NF-kappa-B p105 subunit (Homo sapiens) (P19838 whole entry, looked up): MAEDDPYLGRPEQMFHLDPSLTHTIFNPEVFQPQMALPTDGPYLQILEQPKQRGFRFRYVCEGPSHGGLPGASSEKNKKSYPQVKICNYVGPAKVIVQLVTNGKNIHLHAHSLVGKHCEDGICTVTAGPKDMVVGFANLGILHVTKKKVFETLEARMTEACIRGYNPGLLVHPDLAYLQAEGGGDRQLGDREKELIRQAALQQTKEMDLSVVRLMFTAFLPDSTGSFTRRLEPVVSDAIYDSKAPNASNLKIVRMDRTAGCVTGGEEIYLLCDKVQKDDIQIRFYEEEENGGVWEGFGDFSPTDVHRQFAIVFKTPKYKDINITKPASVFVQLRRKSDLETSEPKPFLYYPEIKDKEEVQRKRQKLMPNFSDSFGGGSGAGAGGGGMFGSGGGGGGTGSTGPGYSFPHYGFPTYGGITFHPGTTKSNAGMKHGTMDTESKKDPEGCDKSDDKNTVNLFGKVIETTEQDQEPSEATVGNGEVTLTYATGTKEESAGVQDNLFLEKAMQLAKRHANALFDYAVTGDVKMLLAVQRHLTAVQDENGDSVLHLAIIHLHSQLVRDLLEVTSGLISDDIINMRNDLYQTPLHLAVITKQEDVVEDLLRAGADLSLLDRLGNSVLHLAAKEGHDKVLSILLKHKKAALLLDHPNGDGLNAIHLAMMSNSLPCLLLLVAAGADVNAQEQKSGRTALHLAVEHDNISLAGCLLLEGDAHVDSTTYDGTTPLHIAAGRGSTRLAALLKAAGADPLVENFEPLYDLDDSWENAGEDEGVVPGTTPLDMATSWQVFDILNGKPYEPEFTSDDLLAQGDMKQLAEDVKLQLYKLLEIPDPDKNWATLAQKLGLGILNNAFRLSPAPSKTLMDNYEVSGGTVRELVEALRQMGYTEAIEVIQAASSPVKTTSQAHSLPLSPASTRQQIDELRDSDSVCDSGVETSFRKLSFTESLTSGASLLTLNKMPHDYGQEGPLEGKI
Chain of Signal transducer and activator of transcription 3 (Homo sapiens) (P40763 whole entry, looked up): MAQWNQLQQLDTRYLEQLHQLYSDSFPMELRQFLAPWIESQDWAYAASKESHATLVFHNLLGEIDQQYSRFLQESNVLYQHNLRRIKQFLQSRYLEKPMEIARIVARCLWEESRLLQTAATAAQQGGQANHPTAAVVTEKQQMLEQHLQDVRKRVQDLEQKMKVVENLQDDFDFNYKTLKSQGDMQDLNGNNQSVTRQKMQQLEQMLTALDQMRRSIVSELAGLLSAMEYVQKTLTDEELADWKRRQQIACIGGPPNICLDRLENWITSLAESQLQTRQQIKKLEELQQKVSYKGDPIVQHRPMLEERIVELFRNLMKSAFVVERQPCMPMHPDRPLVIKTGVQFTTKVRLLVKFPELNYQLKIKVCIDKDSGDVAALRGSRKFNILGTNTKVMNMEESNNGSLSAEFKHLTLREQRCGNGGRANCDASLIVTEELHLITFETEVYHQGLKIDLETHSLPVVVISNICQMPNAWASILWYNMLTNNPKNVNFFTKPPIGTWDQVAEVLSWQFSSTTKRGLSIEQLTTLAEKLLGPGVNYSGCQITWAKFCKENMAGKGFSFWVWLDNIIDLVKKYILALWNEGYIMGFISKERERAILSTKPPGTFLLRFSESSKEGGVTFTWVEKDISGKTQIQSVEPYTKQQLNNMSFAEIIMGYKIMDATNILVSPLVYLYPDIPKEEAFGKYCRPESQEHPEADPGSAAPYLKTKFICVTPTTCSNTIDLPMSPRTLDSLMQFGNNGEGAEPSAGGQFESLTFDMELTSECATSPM

CCOC(=O)C(C)Oc1ccc(Oc2cnc3cc(Cl)ccc3n2)cc1 (stereo unspecified)
active: [6] 8.53 µM | [9] 17.2 µM | [10] 70 µM | [16] 2.34 µM
not listed: [19] | [20]
inactive: all other assays above

CCCCCCC(C)OC(=O)COc1nc(F)c(Cl)c(N)c1Cl (stereo unspecified)
not listed: [7] | [12]
inactive: all other assays above

CCCCOC(=O)[C@@H](C)Oc1ccc(Oc2ccc(C(F)(F)F)cn2)cc1
active: [7] 5.38 µM
not listed: [12]
inactive: all other assays above

CC(C)(c1ccc(O)cc1)c1ccc(O)cc1
active: [5] 9.92 µM | [13] 5 nM | [15] 9.92 µM | [16] 291 µM
inactive: [1] | [2] | [3] | [4] | [5] | [6] | [19] | [8] | [9] | [10] | [11] | [13] | [14] | [15] | [16] | [17] | [18]

CCOC(=O)NCCOc1ccc(Oc2ccccc2)cc1
inactive: [19] | [8] | [10] | [11] | [13] | [14] | [18]
active: [1] 89 µM | [2] 81.6 µM | [3] 75.3 µM | [4] 50 µM | [5] 79.9 µM | [6] 50 µM | [7] 29 µM | [9] 84.9 µM | [15] 93.4 µM | [16] 82.7 µM | [17] 78.6 µM

S=C(S)NCCNC(=S)S.[Mn+2].[S-]C([S-])=NCCN=C([S-])[S-].[Zn+2]
inactive: [5] | [6] | [10] | [11] | [18]
active: [1] 1.21 µM and 1.2 µM and 1.48 µM | [2] 1.11 µM and 1.17 µM and 2.99 µM | [3] 780 nM and 954 nM and 816 nM | [4] 846 nM and 655 nM | [5] 4.59 µM and 3.61 µM | [8] 1.75 µM and 2.98 µM and 2.22 µM | [9] 985 nM and 1.14 µM and 908 nM | [10] 3.66 µM and 3.63 µM | [11] 0.903 µM | [13] 601 nM and 552 nM and 792 nM | [14] 809 nM and 549 nM and 297 nM | [15] 1.25 µM and 1.22 µM and 1.54 µM | [16] 1.2 µM and 1.29 µM and 1.56 µM | [17] 4.16 µM and 3.27 µM and 4.59 µM

CC1(C)C(C=C(Cl)Cl)C1C(=O)OCc1cccc(Oc2ccccc2)c1 (stereo unspecified)
not listed: [12] | [19]
inactive: all other assays above

O=C(c1ccccc1)C1CCCCC1
not listed: [7] | [20]
inactive: all other assays above

CC(C)CCCCCCc1ccc(O)cc1
not listed: [7] | [12]
inactive: all other assays above

O=C(O)c1ccccc1
not listed: [19] | [20]
inactive: all other assays above

O=C(c1ccc(O)cc1O)c1ccc(O)cc1O
not listed: [12] | [20]
inactive: all other assays above

O=C(Nc1ccc([N+](=O)[O-])cc1Cl)c1cc(Cl)ccc1O
inactive: [2] | [3] | [19]
active: [1] 4.31 µM | [4] 3.43 µM | [5] 2.28 µM | [6] 4.24 µM | [20] 3.47 µM | [8] 4.53 µM | [9] 5.5 µM | [10] 4.31 µM | [11] 13.4 µM | [13] 2680 nM | [14] 2.9 µM | [15] 3.28 µM | [16] 5.12 µM | [17] 1.93 µM | [18] 3.95 µM
